This passage reports Potency and outcome results from PubChem BioAssay (Tox21).

Inconclusive results are not listed. The source made the active and inactive calls. Unless noted, calls come from the whole dose curve; as a rule, active = well fitted curve in the direction sought with a large enough effect in the repeat runs; inconclusive = weak or mixed curves; inactive = no such curve, though single readings can be large; an effect the other way counts as inactive or inconclusive.

Experiment [1] is described as follows: qHTS assay to identify small molecule antagonists of the vitamin D receptor (VDR) signaling pathway - cell viability counter screen (AID 743225). Note: nearly all actives have a fitted effect of over 50% in size. A digest of the protocol:
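Luminescent cell viability (CellTiter-Glo) in VDR-bla HEK 293T cells after 16 h compound exposure at 37C in the presence of 3 nM final 1-alpha,25-dihydroxy vitamin D3.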
On the technique in general: In qHTS, concentration-response curves come from the screen itself.

A short description of experiment [2]: qHTS assay to identify small molecule agonists of the NFkB signaling pathway (AID 1159509; active = well fitted curve in the direction sought with a large enough effect in the signal ratio in the repeat runs, not every such curve was filed as active; the % refers to the signal ratio; note: series mostly up to about 61 µM). The gist of the method:
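After overnight attachment, reporter cells received test compounds, DMSO or positive controls and were incubated 5 hr at 37 C. FRET substrate was then added for 1.5 hr at room temperature before dual-emission fluorescence reading.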

The nature of experiment [3]: qHTS assay to identify small molecule agonists of the NFkB signaling pathway - cell viability counter screen (AID 1159515; calls by dose curve; note: series mostly up to about 61 µM; nearly all actives have a fitted effect of over 55% in size). The gist of the method:
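NFkB-bla ME-180 cells, 2,000/well, plated overnight at 37 C; compound added for 5 hr at 37 C. Viability read in the same wells as the bla reporter, by CellTiter-Glo luminescence after 30 min at room temperature.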

The nature of experiment [4]: qHTS assay to identify small molecule agonists of the endoplasmic reticulum stress response signaling pathway (AID 1159516; active = well fitted activation curve with a large enough effect in the signal ratio in the repeat runs, not every such curve was filed as active; the % refers to the signal ratio). A digest of the protocol:
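CellSensor ESRE-bla HeLa cells, 1,500 per well, plated overnight, then exposed to compounds for 5 hr at 37 C. Beta-lactamase reporter read with LiveBLAzer B/G FRET substrate after 2 hr at room temperature, 405 nm excitation, 460 and 530 nm emission.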

The nature of experiment [5]: qHTS assay to identify small molecule agonists of the endoplasmic reticulum stress response signaling pathway - cell viability counter screen (AID 1159517; calls by dose curve;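 note: HeLa cells carrying an ER stress response element beta-lactamase reporter; series mostly up to about 61 µM; nearly all actives have a fitted effect of over 50% in size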). A digest of the protocol:
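Luminescence readout: CellTiter-Glo, 30 min RT, same wells as the ESRE-bla reporter read. HeLa ESRE-bla, 1,500 cells/well, o/n 37 C; cpd 5 hr 37 C/5% CO2.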

The nature of experiment [6]: qHTS assay to identify small molecule antagonists of the retinoid-related orphan receptor gamma (ROR-gamma) signaling pathway - cell viability counter screen (AID 1159520). Note: nearly all actives have a fitted effect of over 50% in size. A digest of the protocol:
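Tet-on ROR gamma CHO cells (1,000/well) were plated 4 hr, given compounds in DMSO for 2 hr at 37 C, then induced with 1 uM final doxycycline for 16 hr. Viability was read as ATP by CellTiter-Glo luminescence after 30 min.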

In experiment [7] the target is Nuclear receptor ROR-gamma (Homo sapiens) (UniProt P51449). Kind of experiment: qHTS assay to identify small molecule antagonists of the retinoid-related orphan receptor gamma (ROR-gamma) signaling pathway (AID 1159521;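 note: CHO cells with doxycycline inducible ROR-gamma driving an RORE luciferase reporter; top concentration of the series differs between compounds; nearly all actives have a fitted effect of over 50% in size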). A digest of the protocol: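 CHO cells expressing RORγ under a TET-on promoter, luciferase under RORE control. Dox 1 uM final, 16 h; compounds added 2 h prior. Luminescence decrease measured.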

The nature of experiment [8]: qHTS assay to identify small molecule agonists of the AP-1 signaling pathway - cell viability counter screen (AID 1159525; calls by dose curve; note: nearly all actives have a fitted effect of over 55% in size). The gist of the method:
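ME-180 AP-1-bla, 2500 cells/well, Opti-MEM + 0.5% dialyzed FBS; overnight 37 °C; cpd 15-pt titration, 5 h 37 °C; CellTiter-Glo 30 min RT; luminescence read; normalised to TOAB and DMSO controls.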

Experiment [9] in a line: qHTS assay to identify small molecule agonists of the AP-1 signaling pathway (AID 1159526; calls by dose curve).
The nature of experiment [10]: qHTS assay to identify small molecule agonists of the RXR signaling pathway - cell viability counter screen (AID 1159529). A digest of the protocol: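 Same-well viability check after the LiveBLAzer FRET read: CellTiter-Glo added, luminescence measured after 30 min at room temperature. Reporter HEK 293T cells had been treated with compounds for 16 hr following a 5 hr preincubation.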

A short description of experiment [11]: qHTS assay to identify small molecule antagonists of the retinoid acid receptor (RAR) signaling pathway - cell viability counter screen (AID 1159551). Note: nearly all actives have a fitted effect of over 35% in size. A digest of the protocol: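 C3RL4 RARE-luciferase cells, 1,000/well, incubated overnight, then dosed with compound plus 1 uM retinol (final). After 6 hr at 37 C, viability read by CellTiter-Glo ATP luminescence following 30 min at room temperature.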

A short description of experiment [12]: qHTS assay to identify small molecule antagonists of the retinoic acid receptor (RAR) signaling pathway (AID 1159552; note: nearly all actives have a fitted effect of over 50% in size). A digest of the protocol: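 Readout: luciferase luminescence, 30 min post-reagent at RT. Setup: C3RL4 RARE reporter cells, compounds plus retinol 1 uM final, 6 hr incubation at 37 C and 5% CO2.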
Experiment [13] deals with Retinoic acid receptor RXR-alpha (Homo sapiens) (UniProt P19793). Kind of experiment: qHTS assay to identify small molecule agonists of the RXR signaling pathway (AID 1159527; calls by dose curve; note: nearly all actives have a fitted effect of over 35% in size). The gist of the method: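 Beta-lactamase reporter assay, agonist format. Engineered HEK 293T line, charcoal-stripped FBS at 2%, overnight (16 hr) exposure, fluorescence at 460 and 530 nm after 405 nm excitation.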

Experiment [14] is described as follows: qHTS assay to identify small molecule agonists of the retinoic acid receptor (RAR) signaling pathway (AID 1159553). Note: potency is the fitted concentration of half-maximal effect. A digest of the protocol: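 C3RL4 RARE-luciferase cells were seeded at 1,000/well and grown overnight at 37 C, then exposed to compounds for 6 hr at 37 C, 5% CO2. Luciferase reagent was added and luminescence was read after 30 min at room temperature.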

Chain of Retinoic acid receptor RXR-alpha (Homo sapiens) (P19793 whole entry, looked up): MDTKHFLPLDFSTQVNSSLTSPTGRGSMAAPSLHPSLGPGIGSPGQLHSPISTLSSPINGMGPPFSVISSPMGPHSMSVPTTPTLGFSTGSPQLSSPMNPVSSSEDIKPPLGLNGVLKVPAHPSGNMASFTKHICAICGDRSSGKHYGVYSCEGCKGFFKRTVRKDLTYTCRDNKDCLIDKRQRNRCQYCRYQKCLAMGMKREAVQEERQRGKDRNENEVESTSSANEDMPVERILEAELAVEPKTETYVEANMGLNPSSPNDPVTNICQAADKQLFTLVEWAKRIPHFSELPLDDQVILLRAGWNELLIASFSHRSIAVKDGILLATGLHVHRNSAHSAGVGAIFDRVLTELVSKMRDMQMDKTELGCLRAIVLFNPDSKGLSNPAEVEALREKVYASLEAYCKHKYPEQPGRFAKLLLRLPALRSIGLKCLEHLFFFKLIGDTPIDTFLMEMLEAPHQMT

With `CCOC1Oc2ccc(OS(C)(=O)=O)cc2C1(C)C` (stereo not given), the Potency entry in experiment [1], in experiment [5], in experiment [6], in experiment [7], in experiment [8] and in experiment [10] was “inactive” in each case. Besides, the Potency entry in experiment [11] and in experiment [12] was “inactive” each time. Moreover, the call in [2], in experiment [3], in experiment [4] and in experiment [9] was inactive.
With `O=C(O)c1c(Cl)ccc2cc(Cl)cnc12`, the Potency entry in experiment [1], in experiment [5], in experiment [6], in experiment [7], in experiment [13] and in [10] was “inactive” throughout. Besides, the Potency result in [11], in [12] and in experiment [14] was “inactive” each time. The molecule was called inactive in experiment [2], in experiment [3], in experiment [4] and in [9].
Turning to `CCCCCCCCBr`, the Potency entry in experiment [1], in experiment [5], in experiment [6], in [7], in [13] and in experiment [10] was “inactive” each time. In addition, the Potency result in experiment [11] and in experiment [12] was “inactive” each time. For the same molecule, the call in [2], in experiment [3], in [4] and in experiment [9] was inactive.
For the molecule `ClCC1CO1` (stereo not given), the Potency result in experiment [1], in [5], in experiment [6], in experiment [7], in experiment [8] and in experiment [10] was “inactive” in each case. For the same molecule, the Potency result in experiment [11] and in [12] was “inactive” each time. Also, the molecule was called inactive in [2], in [3], in experiment [4] and in experiment [9].
Turning to `O=[N+]([O-])c1cccc(CCl)c1`, the call in experiment [2], in [3], in [4] and in experiment [9] was inactive. Moreover, the Potency result in experiment [5], in experiment [6], in experiment [7], in experiment [13], in experiment [10] and in [11] was “inactive” each time. The Potency entry in experiment [12] and in experiment [14] was “inactive” in each case.
For `CCC1(CC)C(=O)C=CNC1=O`, the Potency entry in experiment [1], in experiment [5], in [6], in [7], in experiment [13] and in experiment [10] was “inactive” each time. Further, the Potency result in experiment [11], in [12] and in experiment [14] was “inactive” in each case. In addition, the result in experiment [2], in experiment [3], in experiment [4] and in experiment [9] was inactive.
As for `NC(=O)OCCCc1ccccc1`, the Potency entry in experiment [1], in experiment [5], in experiment [6], in [7], in experiment [8] and in experiment [10] was “inactive” throughout. Further, the Potency entry in [11], in [12] and in [14] was “inactive” each time. The molecule was called inactive in experiment [2], in experiment [3], in [4] and in experiment [9].
Consider `Cl/C=C/CCl`, for which the Potency entry in experiment [1], in experiment [5], in [6], in experiment [7], in [13] and in [10] was “inactive” throughout. For the same molecule, the Potency result in experiment [11], in experiment [12] and in experiment [14] was “inactive” each time. Also, the call in experiment [2], in experiment [3], in [4] and in [9] was inactive.
With `CCN(CC)C1CCCCC1`, the Potency result in experiment [1], in experiment [5], in [6], in experiment [7], in [13] and in [10] was “inactive” each time. Further, the Potency result in experiment [11], in experiment [12] and in experiment [14] was “inactive” each time. The call in [2], in experiment [3], in experiment [4] and in [9] was inactive.
Take `N[C@@H](Cc1ccc(Oc2cc(I)c(O)c(I)c2)c(I)c1)C(=O)O`: the Potency entry in experiment [1], in experiment [5], in [6], in experiment [7], in experiment [13] and in experiment [10] was “inactive” throughout. For the same molecule, the Potency result in experiment [11] and in experiment [12] was “inactive” each time. The outcome in [2], in [3], in [4] and in [9] was inactive.
For `COc1cc(CC(C)N)cc(OC)c1OC` (stereo not given), the Potency result in experiment [1], in experiment [5], in [6], in experiment [7], in [8] and in experiment [10] was “inactive” throughout. The Potency entry in experiment [11], in experiment [12] and in experiment [14] was “inactive” in each case. Besides, the call in [2], in experiment [3], in experiment [4] and in experiment [9] was inactive.
On to `O=C1CCCCC1Cl` (stereo not given), for which the Potency entry in [1], in experiment [5], in experiment [6], in experiment [7], in [8] and in experiment [10] was “inactive” throughout. Further, the Potency entry in experiment [11], in [12] and in [14] was “inactive” throughout. The molecule was classed as inactive in experiment [2], in experiment [3], in experiment [4] and in experiment [9].
For `N=C(N)[Se]`, the Potency entry in [1], in [5], in experiment [6], in experiment [7], in experiment [13] and in experiment [10] was “inactive” each time. The Potency result in experiment [11] and in [12] was “inactive” in each case. The outcome in experiment [2], in [3], in experiment [4] and in experiment [9] was inactive.
`Cc1ccc(-c2nc3ccc(C)cn3c2CC(=O)N(C)C)cc1`: the Potency result in [1], in experiment [5], in [6], in experiment [7], in experiment [8] and in experiment [10] was “inactive” each time. The Potency result in [11] and in experiment [12] was “inactive” in each case. Moreover, the outcome in experiment [2], in experiment [3], in [4] and in experiment [9] was inactive. Also, in experiment [14], the Potency is 23.7 µM (active).
With `CCC(=O)c1ccc(Cl)cc1`, the Potency entry in experiment [1], in experiment [5], in experiment [6], in experiment [7], in [13] and in experiment [10] was “inactive” each time. For the same molecule, the Potency entry in [11], in experiment [12] and in experiment [14] was “inactive” in each case. The result in experiment [2], in [3], in experiment [4] and in [9] was inactive.
Consider `O=C(Cl)OCc1ccccc1`, for which the Potency entry in experiment [1], in experiment [5], in [6], in [7], in experiment [13] and in [10] was “inactive” in each case. Also, the Potency entry in experiment [11] and in experiment [12] was “inactive” each time. Also, the call in [2], in [3], in experiment [4] and in experiment [9] was inactive.
Consider `NC(=O)CS(=O)C(c1ccccc1)c1ccccc1` (stereo not given), for which the Potency entry in [1], in [5], in experiment [6], in [7], in experiment [13] and in [10] was “inactive” in each case. In addition, the Potency result in experiment [11], in experiment [12] and in experiment [14] was “inactive” in each case. For the same molecule, the outcome in [2], in [3], in experiment [4] and in experiment [9] was inactive.
Consider `CC(C)(O)C(Cl)(Cl)Cl`, for which the Potency result in [1], in experiment [5], in experiment [6], in experiment [7], in experiment [8] and in [10] was “inactive” in each case. The Potency entry in experiment [11], in experiment [12] and in experiment [14] was “inactive” throughout. In addition, the call in experiment [2], in experiment [3], in experiment [4] and in [9] was inactive.
For `CCNP(=S)(OC)O/C(C)=C/C(=O)OC(C)C` (stereo not given), the Potency entry in experiment [1], in experiment [5], in experiment [6], in [7], in experiment [13] and in [10] was “inactive” each time. The Potency entry in [11], in experiment [12] and in [14] was “inactive” each time. The molecule was called inactive in [2], in experiment [3], in experiment [4] and in experiment [9].
For `CCN[C@H](C)Cc1cccc(C(F)(F)F)c1`, the Potency result in experiment [1], in experiment [5], in [6], in experiment [7], in experiment [13] and in experiment [10] was “inactive” in each case. In addition, the Potency entry in experiment [11] and in [12] was “inactive” throughout. For the same molecule, the molecule was called inactive in experiment [2], in [3], in experiment [4] and in experiment [9].
`C[C@@H](N)[C@@H](O)c1ccccc1`: the Potency result in experiment [1], in experiment [5], in experiment [6], in [7], in experiment [8] and in experiment [10] was “inactive” throughout. Besides, the Potency result in experiment [11], in experiment [12] and in experiment [14] was “inactive” throughout. The molecule was classed as inactive in experiment [2], in [3], in experiment [4] and in experiment [9].
